# Assay outcomes deposited in PubChem BioAssay by The Scripps Research Institute Molecular Screening Center.
# This is a sample that favours compounds with a hit; in the whole collection about 2.3% have one here.
# M1 PAM parental = M1 PAM counterscreen hit in parental CHO-K1 cells. ATP EC20, Fluo-8 calcium fluorescence; 0% at ATP EC20, 100% at ATP max. activation, % at 3 µM. 360,000 compounds, 0.02% hits. AID 602247;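 active = activation above the run cutoff, the mean activation of all test compounds plus 3 SD, cut at about 40% in these data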;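 note: peak over basal fluorescence ratio in a 140 s read after ATP addition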
# CHRM1 PAM = potentiates human M1 receptor response to acetylcholine | AID 588819 | 360,000 compounds, 0.088% hits | P11229 | activation, % at 3 µM | CHO-K1 hM1, Fluo-8 calcium fluorescence, ACh EC20; 0% = ACh EC20, 100% = maximal ACh; in the data active = activation above about 19%, passing the limit was not always enough
# Target sequence (P11229 whole entry, looked up): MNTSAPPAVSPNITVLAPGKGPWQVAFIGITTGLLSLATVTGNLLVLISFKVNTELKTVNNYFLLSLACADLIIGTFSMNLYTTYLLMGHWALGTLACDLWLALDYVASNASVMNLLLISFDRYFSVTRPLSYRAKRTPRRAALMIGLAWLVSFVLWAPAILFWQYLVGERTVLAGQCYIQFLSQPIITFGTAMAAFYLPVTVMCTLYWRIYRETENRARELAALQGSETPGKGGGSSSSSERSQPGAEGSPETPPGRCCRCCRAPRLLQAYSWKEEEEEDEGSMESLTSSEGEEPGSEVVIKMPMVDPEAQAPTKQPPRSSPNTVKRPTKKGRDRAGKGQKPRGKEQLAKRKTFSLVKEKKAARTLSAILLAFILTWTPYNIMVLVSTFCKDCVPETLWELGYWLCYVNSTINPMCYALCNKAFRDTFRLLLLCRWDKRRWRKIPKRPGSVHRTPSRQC
# CHO-K1 Ca ag = M1 agonist counterscreen hit in parental CHO-K1 cells; 360,000 compounds, 0.48% hits; activation, % at 3 µM; Fluo-8 calcium fluorescence; scaled to maximal ATP response, vehicle zero; AID 602248; in the data active = activation above about 15%;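 note: untransfected CHO-K1 host cells lacking M1 receptor as counterscreen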
# CHO-K1 Ca antag = nonselective inhibitor or artifact in parental CHO-K1 cells; ATP-induced calcium, Fluo-8 fluorescence; inhibition, % at 3 µM; 360,000 compounds, 0.6% hits; AID 602250;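 active = inhibition above a per-plate cutoff, the plate's mean sample inhibition plus 3 SD, cut at about 24% in these data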;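 note: 0% = DMSO plus EC80 ATP and 100% = DMSO alone without ATP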
# M1 ag = activates human CHRM1 receptor | activation, % at 3 µM | 360,000 compounds, 0.33% hits | AID 588814 | CHO-K1 hM1, Fluo-8 calcium fluorescence, agonist mode; 0% DMSO, 100% acetylcholine EC100 | P11229;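 active = activation above the run's mean compound activation plus 3 SD, cut at about 16% in these data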;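 note: peak over basal fluorescence ratio within a 140 s kinetic read after compound addition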
# CHRM1 antagonist = human CHRM1 antagonism; AID 588852; 360,000 compounds, 1.3% hits; inhibition, % at 3 µM; CHO-K1 hM1, Fluo-8 calcium fluorescence, ACh EC80 antagonist; P11229;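 active = percent inhibition above its own plate's cutoff, namely the mean of that plate's compound wells plus 3 SD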;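 note: peak over basal fluorescence ratio during 140 s after agonist addition; 0% = ACh EC80 plus DMSO and 100% = DMSO alone without agonist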
# Starred values were filed as active, the others as inactive.
SMILES,M1 PAM parental,CHRM1 PAM,CHO-K1 Ca ag,CHO-K1 Ca antag,M1 ag,CHRM1 antagonist
CCCCC(=O)NNC(=S)NC(=O)c1ccc(C)cc1,6.3,-2.5,13.6,-1.1,38.8*,0.5
CCOc1cc(S(=O)(=O)NCc2ccncc2)ccc1Cl,-15.2,-18.7,12.1,55.2*,0.8,23.2
COC(=O)[C@H](Cc1c[nH]c2ccccc12)NC(=O)CCCc1c[nH]c2ccccc12,11.7,1.9,16.1*,2.8,2.5,-0.1
Cc1ccc(C(=O)COC(=O)CCN2C(=O)C3C4C=CC(C5CC45)C3C2=O)cc1 (stereo unspecified),8.0,-7.7,3.4,5.3,-3.4,14.0
COC(=O)c1cc(C(=O)OCC(=O)c2ccc[nH]2)cc([N+](=O)[O-])c1,-22.3,2.5,0.3,16.8,-5.1,5.7
Cc1ccc(C)c(OCCC(=O)OCC(=O)NCc2ccccc2)c1,-7.9,9.5,0.4,-0.2,-1.8,-10.3
Cc1nn(-c2ccc(NC(=O)c3ccncc3)cc2)c(C)c1Cl,-4.5,-19.8,13.4,8.8,2.1,31.6*
Cc1ccc(C=Nc2cc([N+](=O)[O-])ccc2C)s1,-14.7,1.6,-0.2,23.9*,-5.3,3.3
COc1ccc2c(c1)OC[C@H]1[C@H]2N2C(=O)c3ccccc3NC(=O)[C@@]2(C)[C@H]1c1ccccc1,23.4,-31.2,1.1,-10.4,-5.7,75.4*
COc1ccc(NC(=O)C2CCCN2C(=O)NC2CCCCC2)cc1 (stereo unspecified),22.4,10.0,7.7,-4.8,-4.7,-11.5
O=C1N[C@@H](c2ccccc2)COC(=O)[C@H](Cc2ccc(F)cc2)C/C=C\C[C@H]1CC(=O)N(CCO)Cc1ccccc1,12.3,2.9,0.4,-9.5,-1.2,-0.3
CC1(C(=O)NCc2ccccn2)C=CCN1C(=O)c1ccccc1 (stereo unspecified),12.4,7.2,0.4,-12.2,-3.0,-11.2
CCOC(=O)Cc1csc(NC(=O)COc2cc(C)cc(C)c2)n1,7.7,5.3,0.8,-9.7,-5.5,-12.2
CC1CN(CC(O)COC(c2ccc(Cl)cc2)c2ccc(Cl)cc2)CC(C)O1 (stereo unspecified),2.6,-6.0,0.4,11.0,-9.0,-1.6
CC1(c2ccc([N+](=O)[O-])cc2)NC(=O)N(CC(=O)Nc2cccnc2Cl)C1=O (stereo unspecified),15.0,9.2,9.1,-6.9,22.5*,-5.8
O=C(CCn1cccn1)N1CCCC(Nc2ccc(F)c(F)c2)C1 (stereo unspecified),0.9,1.9,0.8,-6.5,-4.1,-0.7
O=C(Cn1cnc2ccccc21)N/N=C/c1ccccc1,1.6,12.0,17.5*,3.9,-2.8,-8.4
CN1CCN(C(c2cccc(Cl)c2)c2ccccc2Cl)CC1 (stereo unspecified),19.6,-25.1,1.8,-4.8,-10.4,87.6*
COC(=O)CCC(=O)N1CCOCCOCCN(C(=O)CCC(=O)OC)CCOCCOCC1,17.5,6.3,0.2,-7.9,-4.1,-7.1
Cn1c(CN2CCCC2)nc2cc(NC(=O)c3ccco3)ccc21,0.7,1.6,0.1,-2.9,-7.3,-0.4
CN(Cc1ccccc1)C(=O)c1ccc(NC(=O)Cc2ccc(NC(=O)C3CCN(S(=O)(=O)c4cccc([N+](=O)[O-])c4)CC3)cc2)cc1,-9.7,-3.6,0.2,-7.2,-4.0,2.1
O=C(NC(=S)Nc1cccc2cc(O)ccc12)c1ccco1,-5.2,11.5,30.9*,9.7,6.3,-14.6
CC(OCCN1CCCC1)(c1ccc(F)cc1)c1ccc(F)cc1,13.2,-19.9,2.4,-6.2,-8.2,92.3*
Cc1ccc(-c2nn(-c3ccccc3)cc2C(=O)Nc2cccc(S(=O)(=O)NC3=NCCC3)c2)cc1,-13.5,0.0,1.2,34.4*,-3.7,11.1
C/C(=N\NC(=O)C1CCCC1)c1ccc(Cl)cc1Cl,16.1,4.0,2.4,-7.1,-5.8,-0.5
SMILES,M1 PAM parental,CHRM1 PAM,CHO-K1 Ca ag,CHO-K1 Ca antag,M1 ag,CHRM1 antagonist
O=C(/C(=C/c1ccc(Cl)cc1)c1nc2ccccc2[nH]1)c1ccccc1,16.4,-21.3,1.1,-11.2,-0.4,93.5*
Cc1ccc(NS(=O)(=O)c2cccc3nsnc23)cc1C,-4.6,-26.4,1.1,4.4,-7.5,39.8*
Cc1n[nH]c(=S)n1/N=C/c1ccc(OCc2ccc(Cl)cc2)cc1,-7.7,1.1,-0.1,25.4*,-3.4,2.1
CN(C)CCNC(=S)Nc1ccc(Cl)cc1,1.7,25.1*,0.1,2.9,-5.1,13.9
Cc1c(OCC(=O)N(C)C)ccc2c3c(c(=O)oc12)CCCCC3,-12.8,-12.8,0.7,25.2*,-9.2,12.5
CCc1nc2c(OCCn3cccc3)cccn2c1N(C)C(=O)c1ccco1,9.1,2.6,0.3,-5.7,-6.5,-7.3
Cc1c2cnn(CC(=O)NC3CCCC3)c(=O)c2c(C)n1Cc1ccccc1,-12.2,9.3,3.6,-3.9,22.9*,-7.4
CC(Oc1ccccc1)C(=O)N1CCN(c2ncccn2)CC1 (stereo unspecified),7.2,13.7,0.3,-6.5,-1.1,-9.6
COCc1ccc(C(=O)NCC2(N3CCCCC3)CCCCC2)cc1,-17.8,1.0,15.6*,-1.9,-8.7,1.8
Cc1cc(NC(=O)Nc2ccc(Cl)c(Cl)c2)no1,-14.4,-1.2,7.0,13.0,2.9,9.0
Cc1ccc[n+](CC(=O)c2cc3ccccc3oc2=O)c1,21.4,-35.1,1.9,-15.6,-10.9,90.4*
Cc1onc(-c2ccccc2)c1C(=O)NNC(=S)NC(=O)c1ccc(Br)cc1,-11.9,-18.3,64.8*,-7.8,75.0*,7.5
O=C(c1cc(F)c(F)cc1Cl)N1CCCc2ccccc21,4.6,0.3,-0.1,-2.6,-8.2,-6.3
Cc1cc(C)n(-c2ccc(NC(=O)C3CCN(Cc4ccc(C)o4)CC3)cc2)n1,0.9,13.4,1.2,-6.2,-4.8,-16.4
CC(C)n1c2ccccc2c2nnc(SCC(=O)Nc3ccccc3C(=O)O)nc21,6.6,-6.9,1.8,9.5,0.0,8.3
CCc1cc(CN2CCOCC2)c(NC(=O)c2ccccc2)s1,2.6,9.3,0.4,-16.7,-2.1,-12.0
COc1ccc(C(=O)N2CCN=C2c2ccccc2)cc1OC,-5.6,-8.4,-0.1,26.2*,-0.3,2.7
Cc1nn(CC(=O)Nc2ccc3c(c2)nc(CCN2CCCCC2)n3C)c(=O)c2ccccc12,15.3,-21.4,0.3,-5.3,-6.8,40.4*
COC(=O)c1cc(S(=O)(=O)N2CCN(c3ccc(F)cc3)CC2)cn1C,20.7,-0.1,19.9*,5.0,-0.3,-0.2
CC(C)(C)OC(=O)NCc1ccc(CNC(=O)c2nc[nH]c2C(=O)NCc2ccc(CNC(=O)OC(C)(C)C)cc2)cc1,-18.2,-2.6,-0.9,29.1*,-1.0,2.0
